High-throughput results from PubChem.
Rows were chosen to be rich in hits. Some 1.4% of all compounds tested hit in one or more screens of this group.
PGC1a acetyl inh: lowers PGC1a acetylation signal in U2OS cells; AlphaScreen anti-acetyl-lysine; with virally co-expressed GCN5 acetyltransferase; inhibition, % at 15.6 µM; actives 0.17% (n = 350,000);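 active means every replicate shows inhibition of at least 40%; inconclusive means mean inhibition at least 40% but some replicate below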;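 further: 0% = neutral control wells and 100% = positive control wells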
RAD54 branch: inhibitors of human RAD54 branch migration | Q92698 | actives 0.14% (n = 360,000) | RAD54 Holliday junction branch migration, FAM/BHQ fluorescence | inhibition, % at 10.4 µM;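 active means mean normalized replicate activity at least 40 and at least half of replicates scoring 40 or more; inconclusive means only one of the two criteria met; inactive means mean below 40 and under half of replicates reaching 40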;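 further: 0% = median of neutral control wells and 100% = median of positive control wells; inhibitors cause a drop in the FAM fluorescence signal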
INS-1E GSIS act: GLuc luminescence reporter in INS-1E cells, primary screen for activators of glucose-dependent secretion of insulin; INS-1E GLuc reporter insulin secretion, 2-3 h; activation, % at 16.6 µM; actives 0.61% (n = 370,000); AID 743287;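 active means lowest replicate activation of at least 40%, so every replicate reaches that level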;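 further: 0% = median of neutral control wells and 100% = median of IBMX positive control wells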
MLL AF4-AF9 inh: blocks AF4 peptide binding to human AF9; P42568; AlphaScreen, biotin-AF4 peptide binding to FLAG-AF9; inhibition, % at 10 µM; actives 0.47% (n = 350,000);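 active means every replicate reaching a set inhibition limit, whatever the replicate mean, cut at about 25% in these data; inconclusive means mean inhibition reaches that limit but some replicates miss it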;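 further: 0% = plate neutral control median and 100% = total signal loss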
RAD52 anneal inh: blocks human RAD52 DNA annealing. P43351. recombinant RAD52 DNA annealing, FRET fluorescence. inhibition, % at 18.7 µM. actives 0.46% (n = 360,000). AID 651710;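 active means every replicate showing at least 50% inhibition; inconclusive means mean inhibition at least 50% but not in every replicate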
ERAP1 inh: blocks human ERAP1 aminopeptidase activity; recombinant ERAP1, Leu-AMC fluorescence, 60 min; actives 0.15% (n = 340,000); Q9NZ08; inhibition, % at 10.7 µM;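 active means mean replicate inhibition of at least 30%, or all replicates individually reaching that 30% level; inactive means mean below 30% and not every replicate reaching it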;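 further: 0% = neutral control wells and 100% = L-leucinethiol positive control wells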
Target sequence (Q9NZ08 whole entry, looked up): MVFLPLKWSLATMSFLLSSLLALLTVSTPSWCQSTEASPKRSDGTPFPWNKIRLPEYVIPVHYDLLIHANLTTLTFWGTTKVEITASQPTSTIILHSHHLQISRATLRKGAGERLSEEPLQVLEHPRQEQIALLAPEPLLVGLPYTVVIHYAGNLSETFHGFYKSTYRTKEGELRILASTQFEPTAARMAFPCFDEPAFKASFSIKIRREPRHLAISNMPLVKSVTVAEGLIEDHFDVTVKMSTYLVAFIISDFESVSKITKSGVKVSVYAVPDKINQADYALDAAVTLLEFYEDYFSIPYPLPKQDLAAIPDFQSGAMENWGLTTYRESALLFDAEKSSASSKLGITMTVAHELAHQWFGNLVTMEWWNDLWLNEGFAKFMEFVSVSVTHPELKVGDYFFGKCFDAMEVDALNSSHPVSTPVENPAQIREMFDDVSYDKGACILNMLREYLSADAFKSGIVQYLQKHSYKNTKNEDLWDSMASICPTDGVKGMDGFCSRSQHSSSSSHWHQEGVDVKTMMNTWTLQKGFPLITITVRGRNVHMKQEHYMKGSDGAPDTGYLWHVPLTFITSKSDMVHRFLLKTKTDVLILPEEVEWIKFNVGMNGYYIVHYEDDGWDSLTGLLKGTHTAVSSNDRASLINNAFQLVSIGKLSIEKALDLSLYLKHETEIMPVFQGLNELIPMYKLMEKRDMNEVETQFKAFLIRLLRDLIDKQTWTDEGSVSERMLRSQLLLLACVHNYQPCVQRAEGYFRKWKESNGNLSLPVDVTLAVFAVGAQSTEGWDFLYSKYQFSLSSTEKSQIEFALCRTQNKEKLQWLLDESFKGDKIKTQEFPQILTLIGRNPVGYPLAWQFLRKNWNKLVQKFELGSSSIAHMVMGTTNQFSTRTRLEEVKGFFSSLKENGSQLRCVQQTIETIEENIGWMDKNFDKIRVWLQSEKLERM
Numbers without * were called inactive; u = inconclusive; x = no result shown; ! = not active in a repeat.

SMILES	PGC1a acetyl inh	RAD54 branch	INS-1E GSIS act	MLL AF4-AF9 inh	RAD52 anneal inh	ERAP1 inh
Nn1c(SCCOc2ccc(Cl)cc2)nnc1-c1cccnc1	8	x	x	3	-4	47*
Fc1ccc(-c2cc(C(F)(F)F)nc(-n3cncn3)n2)cc1	10	x	52*	x	x	x
COc1ccc2c3c(n(C)c2c1)[C@H](CO)N(Cc1ccccc1F)CC31CCN(CC2CC2)CC1	-17	x	-5	40*	20	-6
C[C@H]1CCCCO[C@H](CN(C)C(=O)Nc2ccc(F)cc2)[C@@H](C)CN([C@@H](C)CO)C(=O)c2cc(NC(=O)Nc3ccc(F)cc3)ccc2O1	-18	-11	4	0	-13	3
Cc1ccc(C)c2c1c1ccccc1n2C	6	-1	22	x	9	4
Cc1nc(C)c(-c2ccc(SCC(=O)Nc3ccc(C)c(Cl)c3)nn2)s1	-10	15	41*	0	-26	-2
CN(C)CC#Cc1ccc([C@@H]2[C@@H](CO)N3CCCCN(C(=O)Nc4ccccc4F)C[C@H]23)cc1	-3	-13	-4	4	54*	0
C[C@H](CO)N1C[C@H](C)[C@H](CN(C)Cc2ccc(Cl)c(Cl)c2)Oc2ccc(N(C)C)cc2C1=O	1	-3	-13	32*	-1	-3
CS(=O)(=O)c1ncc(Cl)c(C(=O)Nc2ccc(OC(F)F)cc2)n1	x	4	59*	x	-7	0
C[C@H](O)C#Cc1cnc2c(c1)C(=O)N([C@@H](C)CO)C[C@@H](C)[C@H](CN(C)C(=O)c1ccc(F)cc1)O2	10	3	9	-4	-1	0
C[C@@H]1CCCCO[C@H](CN(C)CC2CC2)[C@H](C)CN([C@@H](C)CO)C(=O)c2cc(NC(=O)Nc3ccccc3)ccc2O1	-1	15	2	15	57*	-1
CN(C)CCCCCCNC(=O)[C@@H]1C[C@@H]2C(=O)N3CCC[C@H]3C(=O)N2[C@@H]1c1ccc(O)cc1	x	9	x	29*	14	-8
CC(C)NC(=O)N(C)C[C@H]1Oc2cc(-c3cncnc3)ccc2S(=O)(=O)N([C@@H](C)CO)C[C@@H]1C	7	-17	12	-1	-4	1
COc1ccc2c3c(n(C)c2c1)[C@@H](CO)NCC31CN(Cc2ccc(-c3ccccn3)cc2)C1	-33	x	32	45*	96*	0
Cc1ccc(S(=O)(=O)Nc2ccc3c(c2)C(=O)N([C@H](C)CO)C[C@@H](C)[C@@H](CN(C)Cc2ccccc2)O3)cc1	2	2	2	3	-4	2
CCOC(=O)c1ccc(NC(=O)c2nc[nH]c2C(=O)NCCCNC(=O)c2[nH]cnc2C(=O)Nc2ccc(C(=O)OCC)cc2)cc1	x	2	10	3	-96	-1
CC1CCN(C(=O)CSc2nnc(-c3ccccc3F)o2)CC1	7	-6	63*	-1	-7	1
C[C@H]1CN([C@@H](C)CO)S(=O)(=O)c2ccc(C3=CCCCC3)cc2O[C@@H]1CN(C)C(=O)Cc1ccncc1	4	-25	-2	14	-21	-1
COc1ccc(Nc2c3c(nc4ccccc24)CCC3)cc1	1	28	74*	9	34	-3
COc1ccc(C(=O)COC(=O)C2CC3CCCC(C2)C3=O)cc1Br (stereo not drawn)	x	2	58*	-1	-4	-1
C[C@H]1CN([C@@H](C)CO)C(=O)c2cccc(NC(=O)Nc3ccc(F)cc3)c2O[C@H]1CN(C)C(=O)Nc1ccc(C(F)(F)F)cc1	11	1	-36	-10	-12	6
CCCN1C(=O)C(O)(CC(=O)c2cccc(OC)c2)c2ccccc21 (stereo not drawn)	15	-1	-28	x	x	x
COc1cccc(NC(=O)Nc2ccc3c(c2)C(=O)N(C)C[C@@H](OC)[C@@H](C)CN(CC2CC2)[C@@H](C)CO3)c1	12	-12	5	9	70*	-2
Cc1cc(=O)n2ccsc2n1	7	0	47*	0	-4	-2
CCOc1cc(C2C3=C(CC(C)(C)CC3=O)Nc3n[nH]c(C)c32)ccc1O (stereo not drawn)	-12	x	43*	0	-16	-2
SMILES	PGC1a acetyl inh	RAD54 branch	INS-1E GSIS act	MLL AF4-AF9 inh	RAD52 anneal inh	ERAP1 inh
COc1ccc(S(=O)(=O)N(C)C[C@@H]2Oc3ccc(NC(=O)NC(C)C)cc3CC(=O)N([C@@H](C)CO)C[C@@H]2C)cc1	3	51*	28	1	14	2
CC(C)NC(=O)N(C)C[C@@H]1Oc2ncc(C#CC3CCCCC3)cc2C(=O)N([C@H](C)CO)C[C@@H]1C	-4	x	-10	x	x	x
Cc1cc(NS(=O)(=O)c2ccc(NC(=O)COc3c(C)cc(Br)cc3C)cc2)no1	85*	14	2	-1	-23	6
CCCN(C)C[C@@H]1Oc2cc(C#CCC(C)C)ccc2S(=O)(=O)N([C@@H](C)CO)C[C@@H]1C	-23	2	-15	7	51*	3
CCCCN(c1ccccc1)c1ncnc(N)c1[N+](=O)[O-]	52*	-3	-2	1	-13	-1
C#CCOCCOCCOCCNc1nc(N2CCN(C(=O)C([C@@H](C)O)n3cc([C@@H](N)CCCCN)nn3)CC2)nc(N2CCN(C(=O)[C@H](CO)n3cc([C@@H](N)C(C)C)nn3)CC2)n1 (stereo partly drawn)	9	7	2	54*	58*	-4
CN(C)C(=O)C[C@H]1C[C@H]2c3cc(NC(=O)NC4CCCCC4)ccc3O[C@H]2[C@@H](CO)O1	-5	1	3	-2	-14	-2
COCC#Cc1cnc2c(c1)C(=O)N([C@H](C)CO)C[C@H](C)[C@H](CN(C)S(C)(=O)=O)O2	1	7	3	-4	-6	2
Cc1ccc(C(=O)c2sc3nc4c(cc3c2N)CCC4)cc1	x	5	74*	x	x	x
CCCC(=O)Nc1ccc2c(c1)OC[C@H](C)N(CCc1ccccc1)C[C@@H](C)[C@@H](OC)CN(C)C2=O	2	x	-17	x	x	x
CN(C(=O)COc1ccccc1)C1CCS(=O)(=O)C1 (stereo not drawn)	x	x	2	-2	-44	-2
Cc1c(OCC(=O)NC2CC(C)(C)NC(C)(C)C2)ccc2c3c(c(=O)oc12)CCC3	x	14	33	-2	-1	3
CCCN(CCC)CCNC(=O)c1cc2c(=O)n(C)c3ccccc3c2n1C	-5	55*	22	-4	26	x
N/C(=N/O)c1nc(N2CCCC2)nc(N2CCCC2)n1	x	2	76*	9	-5	-4
COc1ccc(OC2C(=O)N(Cc3ccc(F)cc3)C2c2cc(OC)c(OC)c(OC)c2)cc1 (stereo not drawn)	x	x	4	x	x	x
C[C@H](CO)N1C[C@H](C)[C@H](CN(C)Cc2ccc(C(F)(F)F)cc2)Oc2ccc(NS(=O)(=O)c3ccc(Cl)cc3)cc2CC1=O	0	2	-25	2	-12	2
